Pf growth 48h = P. falciparum growth inhibition at 48 hours (one generation); P. falciparum luciferase growth in erythrocytes, 48 h; Potency, µM (doses to about 28.7 µM), for inactives: at the highest dose activity change, negative = inhibition, actives largely listed as inhibitors; 5.9% of 310,000 active; AID 504832; also: potency is read from the fitted curve at half-maximal effect; % is scaled to controls: 0 for no effect and ±100 for the full control effect
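Parasite viability was followed by luminescence of a genomically integrated firefly luciferase. Cultures held 0.1% parasitemia at 2% hematocrit (final), incubated under 5% CO2 at 37 C.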
NS1 inh = inhibitors of influenza NS1 protein function; Potency, µM (series often up to 46.1 µM), inactives show top-dose activity, positive = more growth; 0.4% of 270,000 active; AID 2326; calls by dose curve; also: potency is read from the fitted curve at half-maximal effect; actives are rising curves; nearly all actives have a fitted effect of over 50% in size
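A cell-based growth assay was used: compounds that relieve NS1-induced slow growth of budding yeast raise OD600. Assay medium was yeast nitrogen base with ammonium sulphate and -URA supplement, pH 6.0, with 2% galactose.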
Pf growth 96h = P. falciparum growth inhibition at 96 hour, primary screen for plastid delayed-death inhibitors | P. falciparum luciferase reporter growth, 96 h | AID 504834 | Potency, µM (series often up to 28.7 µM), without a hit: at the highest dose activity change, negative = inhibition, actives largely listed as inhibitors | 6.9% of 320,000 active; also: potency is read from the fitted curve at half-maximal effect; % is scaled to controls: 0 for no effect and ±100 for the full control effect
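Readout is luminescence from an integrated firefly luciferase in P. falciparum. Red cells, 2% hematocrit and 0.05% parasitemia final, were cultured with compound through two parasite generations (96 hours) at 37 C, 5% CO2.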
Cycloheximide cs = affects cycloheximide protein synthesis inhibition readout, counter-screen; cell reporter, cycloheximide protein synthesis inhibition counterscreen; max response, %; 12% of 300,000 active; AID 2314; in the data active = max response mostly above about 13%, no sharp cut-off; inactive = mostly below about 14%; also: read at 38.3 µM for the half of the compounds with a filed dose; 0% is about no effect
Shiga toxin inh = Shiga toxin inhibition; Vero cells, Shiga toxin protein synthesis inhibition reporter; inhibition, % at 38.7 µM; 9.2% of 290,000 active; AID 2315; in the data active = inhibition mostly above about 28%, no sharp cut-off; inactive = mostly below about 43%; also: 0% is about no effect
FBPA Giardia inh = blocks Giardia fructose-bisphosphate aldolase activity; A8B2U2; Potency, µM (top dose mostly 59.6 µM), without a hit: top-dose activity, negative = inhibition, usual class: inhibitors; purified Giardia FBPA; 0.71% of 290,000 active; AID 2451; also: potency is read from the fitted curve at half-maximal effect; % is scaled to controls: 0 for no effect and ±100 for the full control effect; nearly all actives have a fitted effect of over 55% in size
Target sequence (A8B2U2 whole entry, looked up): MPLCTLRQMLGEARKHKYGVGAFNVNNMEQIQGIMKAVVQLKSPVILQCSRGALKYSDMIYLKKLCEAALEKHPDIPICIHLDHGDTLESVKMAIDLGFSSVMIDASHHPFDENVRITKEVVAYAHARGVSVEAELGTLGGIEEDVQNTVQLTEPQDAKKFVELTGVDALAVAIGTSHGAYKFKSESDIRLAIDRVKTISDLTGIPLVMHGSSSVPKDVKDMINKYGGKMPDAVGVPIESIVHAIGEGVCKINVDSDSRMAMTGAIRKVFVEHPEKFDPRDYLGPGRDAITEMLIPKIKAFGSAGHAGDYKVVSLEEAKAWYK
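40 nM FBPA preincubated 10 min at RT with compound (up to 57.5 uM final), then substrate plus GAPDH/TPI/NAD/arsenate coupling and diaphorase/resazurin added. Fluorescence read after 20 min at RT, 525/598 nm.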
Numbers without * were called inactive; u = inconclusive; x = no result given; [ ] = remark or other dose. Hits are enriched below; roughly 21% of the tested compounds scored in any of these assays. Unless noted, calls follow the shape of the dose curve; as a rule, active = well fitted curve in the direction sought with a large enough effect; inconclusive = small, poorly fitted or top-dose-only effect, or another doubt; inactive = no such curve, though single readings can be large; an effect the other way counts as inactive or inconclusive.

SMILES	Pf growth 48h	NS1 inh	Pf growth 96h	Cycloheximide cs	Shiga toxin inh	FBPA Giardia inh
O=C(Nc1ccc(F)cc1)Nc1ccc(S(=O)(=O)N2CCCC2)cc1	13µM*	x	7.4µM*	x	x	x
CCCc1nc(NCC2CCCO2)c2nnn(Cc3ccccc3)c2n1 (centres undefined)	15µM*	2%	23%	-1	-3	-6%
C/C(=N/NC(=O)c1ccc(Br)s1)c1ccncc1	39%	-19%	27%	16*	31	x
O=C(CNC(=O)c1ccc(Cl)cc1Cl)OCn1nnc2ccccc2c1=O	2%	x	11%	x	x	x
Cc1noc(C)c1COc1ccc(C(=O)OCC(=O)Nc2cccc(S(=O)(=O)N3CCOCC3)c2)cc1	-29%	u	5.2µM*	-2	-14	0%
CCOc1cccc2cc(C(=O)NCc3ccc(Cl)cc3)c(=N)oc12	u	18%	-14%	5	39	-9%
Cn1cc(C=C2C(=O)OC3(CCCCC3)OC2=O)c2ccccc21	u	2%	2%	-2	-4	-4%
CCCCOc1ccc(-c2csc(N)n2)cc1[N+](=O)[O-]	189%	-56%	u	86*	127*	1%
CC12CC[C@@H]3c4ccc(OP(=O)(O)O)cc4CCC3C1CCC2=O (some centres undefined)	x	-3%	x	x	x	x
O=C(O)[C@@H](O)[C@@H](O)[C@@H](O[C@H]1O[C@@H](CO)[C@@H](O)[C@@H](O)[C@@H]1O)[C@@H](O)CO	x	x	x	x	x	0%[21.7 µM]
Cc1nn(CC(=O)NCCCN2CCC(N3CCCCC3)CC2)c(=O)c2cc(-c3ccccc3)nn12	u	-3%	u	-3	-6	-8%
Cc1cccc(NC(=O)NCCN2C(=O)C3C4C=CC(C4)C3C2=O)c1 (centres undefined)	x	-7%	12µM*	17	41	2%
[ClH+][Cu][ClH+].[Cu].[OH2+]c1ccc2ccccc2c1CN1CCCCC1.[OH2+]c1ccc2ccccc2c1CN1CCCCC1	x	0%	x	x	x	x
COc1ccc(C(=O)Nc2ccc(N3CCN(Cc4ccccc4)CC3)cc2)cc1	-7%	2%	0%	-1	-25	5%
Cc1ccccc1C(=O)Nc1ccnn1C1CCN(C2CCSCC2)CC1	-9%	-3%	25%	-11	-3	x
CC(Oc1ccccc1)C(=O)NC1=NCCS1 (centres undefined)	304%	-1%	u	38*	80*	2%
Cc1ccc(N2C(=O)C(CN(C)C)C2c2ccccc2)cc1 (centres undefined)	u	6%	u	-4	-7	0%
CC1CCC(NC(=O)N(CCCl)N=O)CC1 (centres undefined)	5.4µM*	x	6.7µM*	x	x	-3%

Bioassay records: PubChem, National Center for Advancing Translational Sciences (NCATS)
